# Screens as filed in PubChem BioAssay.
# The list is not random: actives were taken first. Their share in the collection is about 3.4%.
# APP 5'UTR act: APP 5'UTR luciferase reporter activation | activation, % at 2 µM | 190,000 compounds, 1% hits | AID 1276 | SH-SY5Y APP 5'UTR luciferase reporter, luminescence; zero percent = DMSO vehicle wells;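 active = activation above a set limit, based on mean plus 3 SD of controls, cut at about 140% in these data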
# NF-kB neuron act: NF-kB expression increase, human neuronal cells; AID 1239; fold change at 12.5 µM; NF-kB reporter expression; stronger effect = higher value; 190,000 compounds, 1.6% hits; in the data active = fold change above about 3.3
# hcDAF12 agonist: activates DAF-12 receptor from parasite H. contortus. 370,000 compounds, 1.4% hits. AID 652067. HEK293 hcDAF-12 lit1-tk-luc reporter, luminescence; 0% DMSO, 100% Δ7-dafachronic acid. activation, % at 6.8 µM;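 active = activation above the mean of all tested compounds plus 3 SD, cut at about 5.5% in these data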
# hgDAF12 agonist: agonists of H. glycines DAF-12 nuclear receptor; HEK293 GAL4-hgDAF12 UAS-luciferase reporter, agonist luminescence; normalized to butyrate control; activation, % at 6.8 µM; 370,000 compounds, 1.8% hits; AID 687014;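 active = activation above a cutoff set at the mean of all screened compounds plus 3 SD, cut at about 10% in these data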
# ssDAF-12 act: S. stercoralis DAF-12 activation, primary screen; activation, % at 6.8 µM; AID 652126; 370,000 compounds, 1% hits; HEK293 ssDAF-12/GRIP1 lit1-tk-luc reporter, luminescence; % of 3 µM dafachronic acid response;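 active = activation above the mean over all tested compounds plus 3 SD, cut at about 0.9% in these data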
# hgDAF12 ag: confirmation of H. glycines DAF-12 agonists; shares compounds with hgDAF12 agonist; HEK293 GAL4-hgDAF12 luciferase reporter, agonist mode; percent of butyrate response; activation, % at 6.8 µM; 3,300 compounds, 80% hits;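 active = mean activation over triplicate wells above the hit cutoff derived from the earlier primary screen, cut at about 11% in these data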
# LXRb DAF12 ctr: LXR-beta agonism as DAF-12 counter-screen. shares compounds with hgDAF12 agonist. 3,300 tested, under 10 active. HEK293 Gal4-LXR luciferase reporter, 24 h. activation, % at 6.8 µM;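 active = mean activation of the triplicate above a set limit carried over from the primary screen, none filed active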
# Target sequence (P55055 whole entry, looked up, the tested form may be a part): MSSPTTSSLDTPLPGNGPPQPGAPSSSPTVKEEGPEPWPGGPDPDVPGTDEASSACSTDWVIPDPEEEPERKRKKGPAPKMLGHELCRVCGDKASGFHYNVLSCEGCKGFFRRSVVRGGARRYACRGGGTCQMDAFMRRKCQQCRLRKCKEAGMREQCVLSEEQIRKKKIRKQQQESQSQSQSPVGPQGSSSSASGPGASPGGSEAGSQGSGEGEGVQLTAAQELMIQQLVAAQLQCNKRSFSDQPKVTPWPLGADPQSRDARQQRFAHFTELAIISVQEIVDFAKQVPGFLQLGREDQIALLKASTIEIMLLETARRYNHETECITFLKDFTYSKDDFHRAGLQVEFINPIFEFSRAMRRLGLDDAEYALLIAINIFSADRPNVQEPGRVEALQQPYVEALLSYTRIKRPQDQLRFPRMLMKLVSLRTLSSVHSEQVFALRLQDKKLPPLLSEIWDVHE
# Numbers stand for hits; – = inactive; · = no result shown.
SMILES,APP 5'UTR act,NF-kB neuron act,hcDAF12 agonist,hgDAF12 agonist,ssDAF-12 act,hgDAF12 ag,LXRb DAF12 ctr
CCCCNC(=O)C[C@H]1C[C@@]2(C(=O)OC)C(=C[C@H](C(C)(C)C)O[C@@H]2C)N(Cc2ccc(Cl)cc2Cl)C1=O,·,·,–,–,–,·,·
O=C(NNC(=S)Nc1ccccc1)c1ccc(O)cc1,·,·,–,15,–,12,–
N/C(=N\C(=O)OCc1ccccc1)N(CC#CC1=CCCCC1)CC1CC1,·,·,–,–,–,·,·
C=CCN1C(=O)[C@@H](CC(=O)N2CCCC2)[C@]2(C(=O)OCC)CCCCC/C=C/12,·,·,–,–,–,·,·
COc1cccc(-c2cc(C(=O)Nc3cccnc3)no2)c1,–,4.9,–,15,–,21,–
S=C(Nc1ccccc1)OCCN1CCCC12CCC(c1ccccc1)CC2 (configuration not stated),·,·,–,–,–,·,·
CC(=O)Nc1ccc2oc(-c3ccccc3)nc2c1,–,7.6,–,15,–,15,–
COc1ccc(N2C(=O)NC(NS(=O)(=O)c3ccccc3)(C(F)(F)F)C2=O)cc1 (configuration not stated),·,·,–,–,–,·,·
CCCc1cc(C(=O)Nc2ccc(F)c(Cl)c2)no1,·,·,–,–,–,·,·
CN(C)c1cccc(/C=C2\CC3(OC(=O)c4ccccc4)CCCN2C3)c1 (configuration not stated),·,·,–,22,–,–,–
CC1=C/C(=N\NC(=O)c2ccccc2)CC1,–,–,–,14,–,–,–
Cc1ccc2nc(-c3cccc(Cl)c3)c(Cc3ccsc3)n2c1,·,·,–,16,–,–,–
CCOc1ccc(-n2c(COc3ccc(C)cc3)nnc2SCC(=O)c2ccc3ccccc3c2)cc1,·,·,–,–,–,·,·
O=C(NC1CCCCC1)c1cc(-c2ccccc2O)on1,·,·,–,13,–,15,–
CCC1(c2ccc(Cl)cc2)NC(=S)N(c2ccc(C)c(C)c2)N1 (configuration not stated),·,·,–,–,–,·,·
COCCCNC(=O)C[C@H]1C[C@@]2(C(=O)OC)C(=C[C@H](C(C)(C)C)O[C@@H]2C)N(Cc2ccco2)C1=O,·,·,–,–,–,·,·
CC(C)(C)n1cnc2cc(NC(=O)c3ccc(Cl)cc3)ccc21,·,·,–,14,1.3,19,–
CCOc1ccc(-n2c(SCC(=O)Nc3ccc4c(c3)c3ccccc3n4CC)nnc2-c2cccnc2)cc1,·,·,–,–,–,·,·
COc1ccc(NC(=O)c2cccc(OS(=O)(=O)N(C)C)c2)cc1,157,4.8,–,17,–,12,–
COC(=O)[C@]12CCCCC=C1N(Cc1ccc(OC)cc1)C(=O)[C@@H]2CC(=O)NCc1ccccc1,·,·,–,–,–,·,·
CCCCN1C(=O)/C(=C/C=C2\SCCN2C)SC1=S,–,–,–,14,–,–,–
COc1ccc(Cn2ccc3ccc(-c4ccc5ccn(Cc6ccccc6)c5c4)cc32)cc1,·,·,–,–,–,·,·
O=S1(=O)c2c(cccc2N2CCC[C@@H]2CO)OCCCN1C1CC1,·,·,–,–,–,·,·
Cc1[nH]c2ccccc2c1/C=N/NC(=O)c1cccs1,–,–,6.1,14,0.9,–,–
O=C(Nc1c(C(=O)Nc2cccc(F)c2)oc2ccccc12)c1ccc2c(c1)OCO2,–,–,–,–,–,·,·
SMILES,APP 5'UTR act,NF-kB neuron act,hcDAF12 agonist,hgDAF12 agonist,ssDAF-12 act,hgDAF12 ag,LXRb DAF12 ctr
Fc1ccccc1NC(=S)N/N=C/c1ccccc1Br,–,–,–,16,–,12,–
CCOC(=O)c1c(C)n(-c2ccc(C)cc2)c2c(C(C(C)=O)C(=O)O)c(Br)c(O)c(O)c12 (configuration not stated),–,–,–,–,–,·,·
Cc1cccc(S(=O)(=O)Nc2ccc(-c3nc4ccc(C)cc4s3)cc2)c1,163,–,–,22,–,21,–
CCOC(=O)N1CCN(C(=O)C[C@H]2C[C@@]3(C(=O)OC)C(=C[C@H](C(C)(C)C)O[C@@H]3C)N(Cc3cccc4ccccc34)C2=O)CC1,·,·,–,–,–,·,·
Clc1cccc(Nc2nc(-c3ccncc3)cs2)c1,–,–,–,14,–,–,–
O=C(Nc1ccc(Cl)cn1)c1ccc2c(Cl)c3c(nc2c1)CCC3,·,·,–,15,–,–,–
COc1ccc2nc(N3CCOCC3)cc(C)c2c1,–,5.02,–,16.6,–,14.2,–
Cc1c(/C=N\NC(=O)c2cccc(F)c2)cnn1C,–,–,–,15,–,–,–
O=C(Nc1ccc(F)c(Cl)c1)c1cc(C2CCCCN2C(=O)C2CC2)on1 (configuration not stated),·,·,–,–,–,·,·
